Most compounds without a hit are left out; they make up all but 2.2% or so of the library.
SUMO Mot1 rescue: inhibitors of SUMOylation pathway: yeast Mot1-301 growth rescue; S. cerevisiae Mot1-301 growth rescue, ATP luminescence, 38.5C; percent above DMSO median, 100 means doubled; growth rescue, % at 18.8 µM; 320,000 compounds, 1% hits;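 active = every valid replicate shows activation above 250% relative to neutral control wells; inactive = the rest, any valid replicate at or below 250%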;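 note: OY570 slx delta 5 strain wells were the positive control but not used for scaling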
HGIII-sPLA2 inh: Inhibits HGIII-sPLA2 liposome hydrolysis, primary screen; inhibition, % at 12.2 µM; AID 743126; QFRET BODIPY PC-A2 liposome hydrolysis, fluorescence; Q9NZ20; 370,000 compounds, 0.56% hits;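 active = inhibition above mean plus 3 SD of compounds lying within the high and low control bounds, cut at about 19% in these data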;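 note: 0% = median of test compound wells and 100% = no enzyme DMSO wells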
Target sequence (Q9NZ20 whole entry, looked up): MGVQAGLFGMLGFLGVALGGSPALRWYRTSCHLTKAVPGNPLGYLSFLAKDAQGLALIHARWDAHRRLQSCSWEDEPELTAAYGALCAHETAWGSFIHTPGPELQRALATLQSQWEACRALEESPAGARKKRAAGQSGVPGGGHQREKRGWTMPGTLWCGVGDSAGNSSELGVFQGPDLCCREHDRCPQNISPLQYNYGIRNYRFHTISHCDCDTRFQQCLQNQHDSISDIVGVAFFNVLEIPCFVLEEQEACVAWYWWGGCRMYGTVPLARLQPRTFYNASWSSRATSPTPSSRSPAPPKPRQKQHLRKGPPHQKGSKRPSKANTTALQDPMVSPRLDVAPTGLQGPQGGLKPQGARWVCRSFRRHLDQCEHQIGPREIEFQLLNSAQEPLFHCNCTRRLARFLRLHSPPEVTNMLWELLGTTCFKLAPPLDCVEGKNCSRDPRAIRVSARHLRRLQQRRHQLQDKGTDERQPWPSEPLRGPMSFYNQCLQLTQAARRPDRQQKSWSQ
Efflux pump inh: blocks antifungal efflux pumps in multiplex yeast assay. S. cerevisiae Candida pump triplex, Nile Red efflux. inhibition, % at 10 µM. 330,000 compounds, 0.44% hits. AID 485275;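 active = plate passing quality check with inhibition over a set limit, or well fluorescence over plate mean plus 4 SD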;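 note: Nile Red retained in pooled yeast measured as flow cytometry median fluorescence; 0% = buffer negative control and 100% = Enniatin B positive control; higher means more Nile Red kept so more efflux inhibition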
SKN-1 block: inhibitors of C. elegans SKN-1; C. elegans VP596 Pgst-4::GFP/RFP ratio, acrylamide-induced, 24 h; AID 624304; 360,000 compounds, 0.49% hits; inhibition, % at 21.8 µM;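 active = interference check ratio from 0.5 to 1.5 plus GFP to RFP signal ratio inhibition reaching or exceeding a fixed threshold, cut at about 30% in these data, passing the limit was not always enough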
Mot1 SUMO dose: inhibits SUMO pathway, affecting Mot1-301 yeast growth. shares compounds with SUMO Mot1 rescue. S. cerevisiae Mot1-301 galactose growth, ATP luminescence, 24 h; -100 = growth of slx-deleted rescue strain. growth activity, percent, % at 42 µM. 2,300 tested, under 10 active;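 active = Signal drops as the depositor expects, and the fitted half-maximal dose is no more than ten times the top valid tested dose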;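 note: more negative values mean stronger growth rescue toward the control strain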
Active calls of the source: *; x = no result shown; + = active, no number.

SMILES | SUMO Mot1 rescue | HGIII-sPLA2 inh | Efflux pump inh | SKN-1 block | Mot1 SUMO dose
CCCCN1CNC(=S)N(CCc2ccccc2)C1 | 0 | 10 | 0 | 4 | x
CCNC(=S)NNC(=O)CCc1nc2cc(Cl)ccc2n(Cc2ccccc2)c1=O | -16 | 0 | 0 | -12 | x
CCOCCCNC(=O)/C(C#N)=C/c1ccc(-c2ccc(S(=O)(=O)N3CCOCC3)cc2)o1 | 22 | x | 0 | 0 | x
Cc1cccc(NC(=O)CN2CCN(CC(=O)Nc3ccc(-c4ccccc4)cc3)CC2)c1C | -30 | -9 | 0 | 12 | x
CCCc1cc(=O)oc2c3c(c4c(c12)OC(C)(C)C=C4)OC(C)C(C)C3O (centres undefined) | 779* | -7 | 1 | 8 | 0
COc1ccccc1NC(=O)c1nn(C)cc1Br | 669* | 8 | 0 | 8 | -1
CCOC(=O)c1c(N)sc(C(=O)N2CCCC(C(N)=O)C2)c1C (centres undefined) | 933* | 2 | 0 | 3 | 1
CC1CCCCN1S(=O)(=O)c1ccc2c(c1)CCN2C(=O)C1CC1 (centres undefined) | 7 | 0 | 0 | 1 | x
CCC1(c2ccccc2)NC(=O)N(CC(=O)N(C)CC(=O)Nc2c(C)cccc2C)C1=O (centres undefined) | 31 | 6 | 0 | -8 | x
O=C(NCc1ccco1)c1ccc(Br)c(S(=O)(=O)N2CCCCC2)c1 | 584* | -24 | 0 | 1 | 2
Cc1ccc(-n2nnnc2SCC(=O)Nc2sc(C)c(C)c2C#N)cc1C | -3 | -4 | 0 | 3 | x
NNC(=O)c1ccc(Cn2cc(Cl)cn2)cc1 | 243 | 3 | 0 | 1 | x
COc1ccccc1C1CCN(Cc2cccc3ccccc23)CC1 | 2 | 11 | 0 | -2 | x
COc1ccc(N2CC(C(=O)N3CCc4ccccc43)CC2=O)cc1 (centres undefined) | 450* | -1 | 4 | 4 | 0
Cc1nn(-c2ccccc2)c(-c2ccccc2[N+](=O)[O-])c1CC#N | x | -1 | x | 7 | x
Cc1cccc(NC(=O)NNC(=O)c2cc3ccccc3cc2O)c1C | -2 | 17 | 0 | 9 | x
Cc1ccc(N(C(=O)CCl)C(C(=O)NC2CCCCC2)c2cccnc2)cc1C (centres undefined) | 369* | -37 | 0 | x | 0
O=c1c2ccccc2nc(COc2ccccc2)n1/N=C/c1cn[nH]c1-c1ccccc1 | 647* | -6 | -3 | 18 | -1
O=C1C2C(c3ccccc3)CC=CC2[C@H](c2ccc3ccccc3c2)N1Cc1ccccc1 (some centres undefined) | 508* | 9 | 0 | -12 | -1
O=C(COC(=O)Cc1ccsc1)NC1CCCCCC1 | 609* | 4 | 0 | 8 | -1
C/C=C\C=C/C(=O)Nc1cccc(C2=NOC3(C2)C[C@@H](C(N)=O)N(C(=O)c2ccccc2)C3)c1 (some centres undefined) | 433* | x | 0 | x | 0
COc1cc2c(cc1OC)CN(C(=O)Cc1c(F)cccc1Cl)CC2 | 475* | -1 | 0 | -13 | 1
CC(=O)Nc1ccc(CN2CCCC(CO)(Cc3cccc(Cl)c3)C2)cc1 (centres undefined) | + | -4 | 0 | 7 | 0
Cc1ccc(CSc2nc3ccncc3n2CC(=O)Nc2cc(C)cc(C)c2)cc1 | 10 | -9 | 0 | 0 | x
O=C(/C=C/c1ccc(Cl)cc1)NCc1ccncc1 | 566* | 5 | 0 | -10 | 1
SMILES | SUMO Mot1 rescue | HGIII-sPLA2 inh | Efflux pump inh | SKN-1 block | Mot1 SUMO dose
CCOC(=O)Cn1c(=O)oc2cc(S(=O)(=O)NC(C)(C)CC)ccc21 | 643* | 15 | 0 | 1 | 0
O=C(/C=C/c1cccc(F)c1)N1CCN(c2ncccn2)CC1 | -2 | 12 | 0 | 8 | x
COC(=O)C1=C(C)N(C)C(=NCc2ccc(OC)cc2)NC1c1ccccc1 (centres undefined) | x | 14 | x | x | x
Cc1ccc2nc(NC(=S)NC(=O)c3ccco3)sc2c1 | 3 | -7 | 0 | 6 | x
CCOc1ccc(CCN2CN(C3CCCCC3)CNC2=S)cc1OCC | 431* | 18 | 0 | 13 | 1
CC(C)C[C@H]1CN=C(Nc2ccccc2)N1CCCC1CCCC1 | -15 | -3 | 0 | 15 | x
CC(=O)Nc1cccc(OCC(=O)NS(=O)(=O)c2ccc(C)cc2)c1 | 846* | x | 1 | 19 | -1
OCC1(Cc2cccc(Cl)c2)CCCN(Cc2ccc(F)c(F)c2)C1 (centres undefined) | 382* | -1 | 0 | -19 | -1
Cc1cnc(C(=O)OCC(=O)Nc2ccc(C)c(S(=O)(=O)N(C)C)c2)cn1 | 669* | 3 | 0 | 3 | 1
O=C(Nc1ccc(S(=O)(=O)Nc2ncccn2)cc1)c1cccc(Br)c1 | -1 | 2 | 0 | -8 | x
CCn1c(SC(=O)NC2CCCCC2)nnc1-c1cccs1 | 525* | 10 | 0 | -6 | 0
O=C(CCCCCn1c(=O)[nH]c2ccsc2c1=O)NCc1ccc(F)cc1 | 883* | 5 | 0 | 2 | 0
Nc1cc(C(=O)OCC(=O)N2CCOCC2)ccc1Cl | 399* | 7 | 0 | 7 | 0
O=C(Nc1nc(-c2ccccn2)cs1)c1ccc2c(c1)OCCO2 | 369* | 10 | 0 | -4 | 0
CCOC(=O)c1cc(C#N)c(Oc2ccccc2OC)nc1-c1ccccc1 | + | 1 | 0 | -11 | 0
O=C(N/C(=C/c1ccc2c(c1)OCO2)C(=O)N1CCOCC1)c1cccs1 | 765* | 2 | 0 | 19 | -1
Cc1cccc(Cn2cc(CN3CC(N4CCN(CCOC(=O)c5cc6ccccc6o5)CC4)CS3(=O)=O)nn2)c1 (centres undefined) | x | 15 | x | x | x
COc1cccc(-n2nnc3c(=O)n(CC(=O)N4CCCc5ccccc54)cnc32)c1 | + | -2 | 0 | 3 | 0
COc1ccc(/C=C2\SC(=O)N(CC(=O)Nc3ccc(O)cc3)C2=O)cc1OC | 5 | 5 | 0 | 3 | x
O=C(COC(=O)C1COc2ccccc2O1)NC1CCS(=O)(=O)C1 (centres undefined) | 473* | 4 | 0 | 8 | 0
O=c1cc(Nc2cccc(Br)c2)[nH]c(=O)[nH]1 | -8 | -4 | 0 | 12 | x
C[C@H]1O[C@H]1P(=O)(O)O | 975* | 3 | 0 | -9 | 1
CC(C)C[C@H](NC(=O)c1nccs1)C(=O)N1CCC[C@H]1C(=O)NCc1ccccc1 | x | 0 | x | x | x
Cc1ccc(NCCN(C)C)c2c(=O)c3cc(O)ccc3sc12 | x | -5 | x | 10 | x
CCc1ccccc1NC(=O)N[C@@H](C)C(=O)OC | 650* | 4 | 0 | 10 | 0
COC(=O)c1ccccc1NC(NC(=O)c1ccco1)C(=O)c1ccccc1 (centres undefined) | 449* | -8 | 0 | -1 | -1
CCOc1ccc(Cl)cc1S(=O)(=O)N1CCC(C(=O)NCc2cccnc2)CC1 | 366* | -2 | 0 | 10 | 0

From PubChem
